This note sets out measurements from PubChem BioAssay AID2216 (Broad Institute, 2009).

About 3,300 (1.1%) of roughly 300,000 compounds were called active. Roughly 6% stayed inconclusive and do not appear here.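 Rule for the calls: active = more than half of the replicate wells show a fall in the fluorescence ratio signal beyond about 16% (limit read from the data, passing the limit was not always enough); inconclusive = exactly half of the replicate wells pass the set limit; inactive = fewer than half of replicates pass the limit.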 What follows is part of a selection rich in actives, with near analogues and random picks from the rest.

The test system of the assay is Ran GTPase (GTP-bound) - importin-beta complex. As to the kind of experiment: disruptors of Ran-importin-beta complex formation – biochemical, FRET, CFP-Ran, YFP-importin-beta, homogeneous, primary screen (AID 2216).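 Note: 0% = DMSO wells and 100% = Ran loaded with GDP instead of GTP.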 To be noted: cell-free CFP-Ran/YFP-importin-beta FRET ratio; hits give high values; concentration not given here.
With `COc1cccc(/C=C2\C=C(c3ccc(C)cc3)OC2=O)c1OC(C)=O`, the inhibition was 20.6% (active).

As for `OCCNCc1cccc(OCc2ccccc2Cl)c1`, the inhibition is 17.6% (active).

As for `Cc1cc(-c2nnc(SCC(=O)Nc3ccc(S(N)(=O)=O)cc3)n2N)n[nH]1`, the inhibition was 0.809% (inactive).

Consider `O=C(NCc1ccco1)c1cccn2c(=O)c3c4c(sc3nc12)CCCC4`, for which the inhibition is -9.38% (inactive).

As to `CC1CC(C)CN(S(=O)(=O)c2cccc3nonc23)C1` (configuration not stated), the inhibition is 2.14% (inactive).

Turning to `CS(=O)(=O)c1ccc(C(=O)OCC(=O)NNC(=O)COc2ccc(Cl)cc2)cc1`, the inhibition was -2.55% (inactive).

Consider `O=c1oc2cc(O)ccc2cc1-c1ccc(F)cc1`, for which the inhibition was 149% (active).

Regarding `Cc1occc1C(=O)N/N=C/c1ccc(-c2cccc([N+](=O)[O-])c2)o1`, the inhibition is -1.61% (inactive).

Consider `CCOc1ccc(C2C(C#N)=C(N)N(N(C)C)C3=C2C(=O)CCC3)cc1` (configuration not stated), for which the inhibition was -2.69% (inactive).

On to `COC(=O)c1ccc(C(=O)Nc2cc(Cl)ccc2Cl)cc1NC(=O)c1ccccc1C`, for which the inhibition was 2.78% (inactive).

Turning to `CC(C)C1C2=C(CC(C)(C)CC2=O)ON1c1ccccc1` (configuration not stated), the inhibition is 26.1% (active).

As to `Cc1cc(S(=O)(=O)c2cc3ccc(O)c(C)c3oc2=O)ccc1F`, the inhibition is 132% (active).

As to `O=C(CNS(=O)(=O)c1ccccc1)N1CCN(C(=O)c2ccco2)CC1`, the inhibition is 1.51% (inactive).

`COc1ccc(N2CCN(C(=O)/C(C#N)=C/c3ccccc3)CC2)cc1`: the inhibition is -3.23% (inactive).

Consider `COCCn1c(SC(C)C(=O)NC2CC2)nnc1-c1cccc(C)c1` (configuration not stated), for which the inhibition was -0.425% (inactive).

In the case of `CC(C)c1ccc(S(=O)(=O)N2CCN(C(=O)CN3C(=O)NC(C)(c4ccccc4)C3=O)CC2)cc1` (configuration not stated), the inhibition is 0.837% (inactive).

For the compound `COc1ccc(C(=O)C[n+]2ccc(C)cc2)cc1`, the inhibition is 6.13% (inactive).

`COc1ccc(NC(=O)CSc2nnc(Cc3ccccc3)c(=O)n2N)cc1`: the inhibition is -2% (inactive).

Turning to `COC(=O)[C@]1(C)N[C@H](c2ccc(-c3ccc(Cl)c(Cl)c3)cc2)[C@@H]2C(=O)N(C)C(=O)[C@@H]21`, the inhibition is 1.99% (inactive).

Regarding `CCc1noc(C)c1C(=O)NNC(=O)c1ccc(F)cc1`, the inhibition was 3.18% (inactive).

For the compound `COc1ccc(S(=O)(=O)N2CCCCC2)cc1NC(=O)c1cc([N+](=O)[O-])ccc1N1CCOCC1`, the inhibition is 8.1% (inactive).

For the compound `N#Cc1c(C(F)(F)F)cc(-c2ccccc2)nc1SCC(=O)N1CCOCC1`, the inhibition is 3.19% (inactive).

`CCCCN1C(N)=NC[C@@H]1CC1CCCCC1`: the inhibition is 0.418% (inactive).

For `Cc1nc2ccccc2c(=O)n1-c1ccc(F)c(NC(=O)c2cccs2)c1`, the inhibition is 7.77% (inactive).

Turning to `CCOCCCNc1c(CC)c(C)c(C#N)c2nc3ccccc3n12`, the inhibition was 10.7% (inactive).

As for `CCN(CC)c1nc(-c2ccccc2)cc(C(F)(F)F)c1C#N`, the inhibition was 25.9% (active).

As to `CCOc1ccc(NC(=O)[C@H](C)NC(=O)C2CC(=O)N(c3ccc(OC)cc3)C2)cc1` (some centres not stated), the inhibition was 2.72% (inactive).

As for `COCc1cc(=O)n2[nH]c(C)c(-c3ccccc3)c2n1`, the inhibition was 1.2% (inactive).

Regarding `O=C(N/N=C/c1cccnc1)c1cc2ccccc2cc1O`, the inhibition is -5.78% (inactive).

Turning to `COc1ccc(/C=C(\C#N)C(=O)OCC(=O)N(C)C2CCS(=O)(=O)C2)cc1` (configuration not stated), the inhibition was 1.11% (inactive).

Consider `N#CC1=C(N)Oc2cc(O)ccc2C1C1CCCCC1` (configuration not stated), for which the inhibition was 140% (active).

With `CC(=O)N1CCc2c(sc(NC(=O)CCS(=O)(=O)c3ccccc3)c2C#N)C1`, the inhibition was 2.62% (inactive).

Take `Cc1ccccc1NC(=O)NNC(=O)OC(C)(C)C`: the inhibition was 3.65% (inactive).

Take `O=C(COC(=O)c1ncc(Cl)c(Cl)c1Cl)NNC(=O)c1ccccc1`: the inhibition was 7.08% (inactive).

As for `CCn1c2ccccc2c2cc(NC(=O)CNC)ccc21`, the inhibition was 18.8% (active).

For the compound `O=c1c(-c2ccccc2)coc2cc(O)ccc12`, the inhibition is -0.924% (inactive).

Regarding `COc1ccc(C2CC(c3cccs3)=NN2C(=O)CSc2nncs2)cc1OC` (configuration not stated), the inhibition is -2.68% (inactive).

For `COC(=O)c1ccc2c(C(C)(C)O)c(C(C)(C)O)[nH]c2c1`, the inhibition is 35.4% (active).

Regarding `COc1cnn(-c2ccc([N+](=O)[O-])cc2)c(=O)c1Cl`, the inhibition is 9.19% (inactive).

Turning to `CCN(CC)c1ccc2oc(=O)c(C)nc2c1`, the inhibition is -87.9% (inactive).

`O=C(Nc1cc(S(=O)(=O)N2CCOCC2)ccc1OCC(F)(F)F)c1ccc(N2CCCC2=O)cc1`: the inhibition is 5.96% (inactive).

As for `OCc1ccc(-c2ccccc2)c(-c2ccccc2)c1`, the inhibition was 3.41% (inactive).

Consider `O=C(Nc1cc2ccccc2oc1=O)C1CCCCC1`, for which the inhibition was 4.19% (inactive).

With `COc1cccc(COC(=O)C2CCN(S(=O)(=O)c3cccs3)CC2)c1OC`, the inhibition is 8.84% (inactive).

Turning to `Cc1csc(NC(=O)CSc2nc(=O)cc(N)n2-c2ccc(F)cc2)n1`, the inhibition was 1.41% (inactive).

Turning to `OCCCNc1nc(-c2ccccc2)c2cc(Cl)ccc2n1`, the inhibition was 50.7% (active).

`O=C(NCCSc1ncc(-c2ccccc2)[nH]1)c1ccco1`: the inhibition was 3.47% (inactive).

`CCOc1cc2ccccc2cc1C(=O)Nc1ccccn1`: the inhibition is 3.29% (inactive).

For `CC1CN(c2cc(=O)n(-c3cccc(Br)c3)c(=O)[nH]2)CC(C)O1` (configuration not stated), the inhibition is 39.6% (active).

On to `Nc1c(C(=O)Nc2ccc3c(c2)OCCO3)nnn1Cc1ccccc1`, for which the inhibition is -8.94% (inactive).

Consider `NC(=O)CCN1CCN(S(=O)(=O)/C=C/c2ccccc2)CC1`, for which the inhibition was 3.03% (inactive).

Turning to `COC(=O)c1sc(NC(=O)c2ccc(OC)cc2OC)nc1C`, the inhibition is -3.52% (inactive).

Turning to `CCOC(=O)NC(=O)/C(C#N)=C\c1ccccc1`, the inhibition is 5.82% (inactive).

`CCCCn1c(N)c(N(CC)C(=O)c2ccc(N(C)S(=O)(=O)c3ccc(C)cc3)cc2)c(=O)[nH]c1=O`: the inhibition is -4.28% (inactive).

For the compound `CCC(=O)OCCNc1nc(-c2ccccc2)nc2ccccc12`, the inhibition was -0.305% (inactive).

As to `Cc1ccc2c(C)c(C(=O)N3CCN(c4ccncc4)CC3)oc2c1C`, the inhibition was 1.96% (inactive).

In the case of `Clc1cccc(Cl)c1OCCOCCNCc1ccccc1`, the inhibition was 0.589% (inactive).

With `Cc1ccc(S(=O)(=O)NCC(=O)N2CCN(c3ccccn3)CC2)cc1`, the inhibition is -4.7% (inactive).

Consider `N#CCN(C(=O)COC(=O)C1CC2CCCC(C1)C2=O)c1ccccc1` (configuration not stated), for which the inhibition is -5.07% (inactive).

With `CN1CCN(c2cc(=O)n(-c3ccc(Cl)cc3)c(=O)[nH]2)CC1`, the inhibition is 31.4% (active).

Take `CC(Sc1nnc2c(n1)C1CCC2(C)C1(C)C)C(=O)Nc1ccccc1` (configuration not stated): the inhibition was 27% (active).

For the compound `CCCN(CCC)C(=S)Nc1cc(C(=O)OC)ccc1C(=O)OC`, the inhibition is 41% (active).

One may read the inhibition as the relative decrease from the control value, in per cent.
